Measurements as given in PubChem BioAssay (NCI).
Compounds without any hit were thinned out: in the full panel of roughly 79,000, 15% have a hit. The source made the active and inactive calls. Cut-off read from the data, not from the text of the source: active = growth inhibition above about 70%; inactive = the rest.

What was measured:
[1] = NCI Yeast Anticancer Drug Screen. Data for the rad50 strain (AID 155);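 note: 0% = growth of vehicle-only cultures of the same strain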; details: S. cerevisiae rad50 strain growth inhibition; at 50.0 µM; stronger effect = higher value
In short: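 A DNA repair-deficient yeast mutant serves as the test organism; compound-induced growth inhibition is calculated against vehicle-treated cells.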

[2] = NCI Yeast Anticancer Drug Screen. Data for the mec2-1 strain (AID 157); details: S. cerevisiae mec2-1 strain, at 50.0 µM, stronger effect = higher value
In short: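 Using mec2-1 yeast: add compound, measure growth, express inhibition versus vehicle-treated cultures.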

[3] = NCI Yeast Anticancer Drug Screen. Data for the sgs1 mgt1 strain (AID 161);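 note: 0% = growth of cultures given vehicle only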; details: S. cerevisiae sgs1 mgt1 strain, at 50.0 µM, stronger effect = higher value
In short: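 Yeast cells carrying a defined DNA-repair defect were exposed to test compounds. Growth inhibition was measured relative to vehicle-treated controls.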

[4] = NCI Yeast Anticancer Drug Screen. Data for the cln2 rad14 strain (AID 165);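 note: 0% = growth equal to vehicle treated cultures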; details: S. cerevisiae cln2 rad14 strain, at 50.0 µM, stronger effect = higher value
In short: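 Yeast strain cln2 rad14, bearing defects in cell cycle control and DNA repair, serves as the test system; values reflect growth inhibition compared with vehicle.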

[5] = NCI Yeast Anticancer Drug Screen. Data for the bub3 strain (AID 167); details: S. cerevisiae bub3 mutant strain, at 50.0 µM, stronger effect = higher value
In short: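 Inhibition values come from growth of compound-treated mutant yeast normalised to vehicle-treated controls.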

[6] = NCI Yeast Anticancer Drug Screen. Data for the mlh1 rad18 strain (AID 175); details: S. cerevisiae mlh1 rad18 strain growth inhibition; at 50.0 µM; stronger effect = higher value
In short: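 Steps: expose repair-defective yeast to compound; measure growth; express inhibition against vehicle-treated controls.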

Measured: growth inhibition

O=C(O)C=C1CCCCC1
inactive: [1] 4.35% | [2] -4.2% | [3] 20% | [4] 10.4% | [5] 11.9% | [6] -1.1%

O=C1CN(c2cccc(C(F)(F)F)c2)C(=O)CN1CCN1CC(=O)N(c2cccc(C(F)(F)F)c2)CC1=O
inactive: [1] -30.6% | [2] -6.4% | [3] -3.55% | [4] -6.45% | [5] -14.1% | [6] -5.2%

Cc1cc2c(c3ccccc13)Cc1ccccc1-2
inactive: [1] -5.65% | [2] 9.2% | [3] -7% | [4] 7.35% | [5] 15.4% | [6] -13.8%

C[N+](C)(C)C1CC([N+](C)(C)C)C2c3ccccc3C21 (configuration not stated)
inactive: [1] -15.2% | [2] 23.1% | [3] 1.95% | [4] -9.05% | [5] -3.35% | [6] 3.9%

COc1ccc(/C=C2\N=C(c3cc(OC)c(OC)c(OC)c3)OC2=O)cc1OC
inactive: [1] 7.1% | [2] 10.9% | [3] 8.5% | [4] 29.9% | [5] -1.85% | [6] 25.1%

CCCCCCCCCCCC[N+]1(C)CCS(=O)CC1 (configuration not stated)
inactive: [5] 63.4%
active: [1] 84.7% | [2] 84.3% | [3] 80% | [4] 70.7% | [6] 85.3%

O=S(Nc1ccc(Cl)cc1)c1ccccc1 (configuration not stated)
inactive: [1] 10% | [2] 10.9% | [3] 31.1% | [4] 4.1% | [5] 18.1% | [6] 2.3%

CCC(C)(C(=O)O)c1ccccc1 (configuration not stated)
inactive: [1] 4.1% | [2] -5.85% | [3] -3.95% | [4] -15.1% | [5] -42.5% | [6] 15.7%

CC(=O)Nc1ncn(C)c1S(N)(=O)=O
inactive: [1] -4.3% | [2] -19.1% | [3] -1.45% | [4] -16.3% | [5] -7.9% | [6] 15.5%

COc1cccc(N(CN2C(=O)CCC2OC)C(C)=O)c1 (configuration not stated)
inactive: [1] 4.2% | [2] 7.35% | [3] 12.9% | [4] 19.3% | [5] -7.35% | [6] -31.4%

O=[N+]([O-])c1ccc(F)c(Cl)c1F
inactive: [1] 15.8% | [2] -6.65% | [3] -2.15% | [4] -20.9% | [5] -12.7% | [6] -3.45%

C(=C\c1ccc2ccc(/C=C/c3ccccc3)cc2c1)/c1ccccc1
inactive: [1] -15.2% | [2] 14.7% | [3] 12.1% | [4] -26.8% | [5] 8.25% | [6] -17.1%

NC(=O)N/N=C1\CC2CCC1C2Cl (configuration not stated)
inactive: [1] -0.05% | [2] -1.35% | [3] -5% | [4] -0.45% | [5] -13.7% | [6] -14.8%

O=C(Nc1cc(Cl)ccc1Cl)c1ccccc1Cl
inactive: [1] 2.9% | [2] -6.7% | [3] 14.8% | [4] 8.85% | [5] 19.9% | [6] 20.5%

C/C=C/[C@@H]1[C@H]2C(=O)[C@]3(Cl)[C@@H](/C=C/C)[C@@H]3C(=O)[C@@]12Cl
inactive: [1] 5.05% | [2] 6.1% | [3] 6.45% | [4] 12.8% | [5] 10% | [6] 29.6%

CC1CN=C(c2ccccc2)C(c2ccccc2)=N1 (configuration not stated)
inactive: [1] -24.2% | [2] 1.3% | [3] -6.4% | [4] -6.15% | [5] -12.5% | [6] -22.3%

CN(C)c1ccc(/C=N/N(Cc2ccccc2)c2ccccc2)cc1
inactive: [1] -14.4% | [2] -29.1% | [3] 3.2% | [4] -11.6% | [5] 11.3% | [6] 10.2%

C=C1c2nc3ccccc3n2C=C(c2ccc(Cl)cc2)N1c1ccc(OC)cc1
inactive: [1] -3.95% | [2] 23.4% | [3] 19.8% | [4] 11.4% | [5] 7.7% | [6] 40.2%

CC1OC(OC2C(OC(=O)[C@]34CCC(C)(C)C[C@H]3C3=CC[C@@H]5[C@@]6(C)CC[C@H](OC7OC(CO)C(O)C(O)C7OC7OC(CO)C(O)C(O)C7O)C(C)(C)[C@@H]6CC[C@@]5(C)[C@]3(C)CC4)OCC(O)C2O)C(O)C(O)C1OC1OCC(O)C(O)C1O (some centres not stated)
inactive: [1] -24.8% | [2] -41.2% | [3] -44.5% | [4] -33.8% | [5] -32.8% | [6] -23.1%

NNC(=O)c1ccc2ccccc2c1O
inactive: [1] 17.4% | [2] 14.8% | [3] 17.1% | [4] 0.05% | [5] 22.1% | [6] 49%

CC(C)(O)C1OCC(C2CCC3(C)C4=CCC5C(C)(C)C(O)CCC5(C)C4CCC23C)CC1O (configuration not stated)
inactive: [1] 23.7% | [2] 27.6% | [3] 34.8% | [4] 42.6% | [5] 21.5% | [6] 4.75%

CCOC(=O)c1cc(-n2nnc3ccccc32)cn1C
inactive: [1] -4.7% | [2] -23.4% | [3] 0.35% | [4] -3.6% | [5] 19.4% | [6] -0.65%

CCN(CC)c1ccc(C=O)cc1
inactive: [1] 6.8% | [2] -11.1% | [3] -36.5% | [4] -6.4% | [5] 13.2% | [6] -11.1%

Cc1ccc(Cl)cc1NC(=S)N(C)C
inactive: [1] 15.9% | [2] 16.1% | [3] 34.7% | [4] 3.75% | [5] 50.2% | [6] 24.5%

COCc1cc(CC(C)=O)nc(C/C=N/NC(N)=O)n1
inactive: [1] -18.4% | [2] -10.4% | [3] -9.75% | [4] -28.4% | [5] -47% | [6] -11.7%

CCOC(=O)NN(C(=O)OCC)C(C)(C)C(C)=O
inactive: [1] 7.3% | [2] 5.35% | [3] 5.15% | [4] -29.2% | [5] 17.8% | [6] 12.1%

C1COC2(C1)CCCO2
inactive: [1] 21.6% | [2] -0.5% | [3] -27.2% | [4] 3.5% | [5] 23.2% | [6] -2.95%

CCOC1(c2ccccc2)c2ccccc2C(C)(C)c2ccccc21
inactive: [1] 0.8% | [2] 12.3% | [3] 42% | [4] 4.2% | [5] 14.9% | [6] -5.2%

O=C(O)c1ccc(S(=O)(=O)c2cccc(Cl)c2)cc1
inactive: [1] 0.85% | [2] 7.8% | [3] 8.65% | [4] -18.7% | [5] -16.1% | [6] 6.45%

CC(=O)Nc1c(C)cc(S(=O)(=O)O)cc1C
inactive: [1] 6.25% | [2] -0.1% | [3] -8.65% | [4] -58.7% | [5] 28.6% | [6] -18.5%

COc1cc2ccc3c(c2cc1OC)CCc1cn[nH]c1-3
inactive: [1] 2.05% | [2] 3.4% | [3] 8% | [4] 27.4% | [5] 11.8% | [6] 9.45%

Nc1cc(Cl)c(I)c(Cl)c1
inactive: [1] -4.5% | [2] -29.6% | [3] 5.05% | [4] 10.2% | [5] -2.15% | [6] 14.4%

C1CSCCCSCCSCCCSC1
inactive: [1] -15.1% | [2] -9.45% | [3] 3.6% | [4] 5.3% | [5] 0.2% | [6] 4.45%

CC(C)OP(=O)(CCC(=O)C1(O)CCC2C3CCC4=CC(=O)CCC4(C)C3CCC21C)OC(C)C (configuration not stated)
inactive: [1] 11.4% | [2] 4.25% | [3] 10.3% | [4] 3.25% | [5] 0.65% | [6] -8.6%

CC1(c2ccc(Cl)s2)NC(=O)NC1=O (configuration not stated)
inactive: [1] -1% | [2] -4.65% | [3] -6.45% | [4] -45.8% | [5] 1.9% | [6] -13.5%

C=CCNC(=O)NCCCC(NC(C)=O)C(=O)NCc1ccccc1 (configuration not stated)
inactive: [1] -20.9% | [2] -21.3% | [3] -14.7% | [4] 6.75% | [5] -22.3% | [6] -20.6%

O=C1CC2(CCCC2)CC(=O)N1
inactive: [1] -11.2% | [2] -11.4% | [3] -15.6% | [4] -29.4% | [5] 6.4% | [6] -8.1%

NC(=O)CC(NC(=O)OCc1ccccc1)C(N)=O (configuration not stated)
inactive: [1] 8.6% | [2] 8.4% | [3] -11.2% | [4] -12.4% | [5] 10.8% | [6] -14.6%

CCOc1ccc(N2CCN(C(=O)Nc3ccccc3OC)CC2)cc1
inactive: [1] -4.1% | [2] -6.2% | [3] -1.8% | [4] -47.5% | [5] 21.1% | [6] -3.95%

CCCCCC(CN(C)C)C(=O)CC(SCC)c1ccccc1 (configuration not stated)
inactive: [1] 27.7% | [2] 20.4% | [3] 8.85% | [4] 1.05% | [5] 18.6% | [6] 16.8%

COc1ccc(NC(=O)N(C)Cc2ccccc2Cl)cc1
inactive: [1] -0.35% | [2] -10.8% | [3] 1.9% | [4] -12.6% | [5] 11.2% | [6] 0.4%

CC1=C(\C=C/C(C)=C/C=C/C(C)=C/C=N/NC(=O)c2cccnc2)C(C)(C)CCC1
inactive: [1] 2.4% | [2] -7.4% | [3] 33.5% | [4] 41.6% | [5] 30% | [6] 27.6%
